Measurements reported in PubChem BioAssay AID1159580 (chemical genetic matrix, 2015).
“And” between values parts separate entries of the source, which are not always exact repeats. Equal values may be shown once. Out of some 5,500 compounds screened, about 2,000 (36%) were called active. Not shown: some 18% with an inconclusive outcome. Cut-off read from the data, not from the text of the source: active = normalized growth mostly below about 0.91 (no sharp cut-off); inconclusive = no clear call, values can overlap the other calls; inactive = mostly above about 0.92. The list shows a part of the results.

Test: chemical genetic growth profiling, strain panel (AID 1159580);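 note: tested at 20 µM; growth read once vehicle control cultures reached saturation at 30 °C; 1 = growth at the plate median or of vehicle wells; lower values mean less growth of the strain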
Details: S. cerevisiae deletion strains, growth OD

Measured: normalized growth

CC1[C@H](C)OC(=O)CC(O)CC(O)CC(O)CCC(O)C(O)C[C@]2(O)CC(O)C(C(=O)O)C(CC(OC3O[C@H](C)[C@@H](O)[C@H](N)[C@@H]3O)/C=C/C=C/C=C/C=C/CC/C=C/C=C/[C@H](C)[C@H]1O)O2 (stereo partly specified)
active: locus YAL013W, strain DEP1, hits give low values 0.0554 | locus YAL021C, strain ccr4, hits give low values 0.186 | locus YAL026C, strain drs2, hits give low values 0.0661 | locus YAL030W, strain snc1, hits give low values 0.824 | locus YBR009C, strain hhf1, hits give low values 0.557 | locus YBR021W, strain FUR4, hits give low values 0.369 | locus YBR171W, strain sec66, hits give low values 0.0858 | locus YBR229C, strain ROT2, hits give low values 0.206 | locus YCL011C, strain gbp2, hits give low values 0.223 | locus YCL029C, strain bik1, hits give low values 0.425 | locus YCL069W, strain vba3, hits give low values 0.849 | locus YCR088W, strain abp1, hits give low values 0.0729 | locus YDL035C, strain GPR1, hits give low values 0.0678 | locus YDL074C, strain BRE1, hits give low values 0.144 | locus YDL101C, strain DUN1, hits give low values 0.188 | locus YDL134C, strain PPH21, hits give low values 0.592 | locus YDL185W, strain tfp1, hits give low values 0.0687 | locus YDL192W, strain arf1, hits give low values 0.133 | locus YDR001C, strain nth1, hits give low values 0.815 | locus YDR069C, strain doa4, hits give low values 0.858 | locus YDR101C, strain arx1, hits give low values 0.119 | locus YDR150W, strain NUM1, hits give low values 0.0676 | locus YDR162C, strain NBP2, hits give low values 0.0472 | locus YDR195W, strain ref2 0.466 | locus YDR297W, strain sur2, hits give low values 0.828 | locus YDR318W, strain mcm21, hits give low values 0.194 | locus YDR334W, strain swr1, hits give low values 0.415 | locus YDR335W, strain msn5, hits give low values 0.904 | locus YDR388W, hits give low values 0.0675 | locus YDR502C, strain sam2, hits give low values 0.0781 | locus YEL003W, strain gim4, hits give low values 0.154 | locus YEL037C, strain rad23, hits give low values 0.723 | locus YEL061C, strain CIN8 (second series), hits give low values 0.815 | locus YEL061C, strain CIN8, hits give low values 0.0554 | locus YER015W, strain faa2, hits give low values 0.822 | locus YER110C, hits give low values 0.188 | locus YER155C, strain BEM2 (second series), hits give low values 0.633 | locus YER155C, strain BEM2, hits give low values 0.122 | locus YER167W, strain BCK2, hits give low values 0.0855 | locus YFR010W, strain ubp6, hits give low values 0.137 | locus YGL078C, strain dbp3, hits give low values 0.0582 | locus YGL086W, strain mad1, hits give low values 0.124 | locus YGL173C, strain kem1, hits give low values 0.799 | locus YGL227W, strain vid30, hits give low values 0.061 | locus YGL240W, strain doc1, hits give low values 0.537 | locus YGL248W, strain PDE1, hits give low values 0.646 | locus YGL253W, strain hxk2, hits give low values 0.44 | locus YGR078C, strain PAC10, hits give low values 0.0638 | locus YGR135W, strain pre9, hits give low values 0.0907 | locus YGR229C, strain SMI1, hits give low values 0.0609 | locus YGR252W, strain gcn5, hits give low values 0.385 | locus YHR013C, strain ard1, hits give low values 1.35 [resistant] | locus YHR027C, strain rpn1, hits give low values 0.77 | locus YHR030C, strain SLT2, hits give low values 0.179 and 0.0985 | locus YHR079C, strain IRE1 (second series), hits give low values 0.312 | locus YHR079C, strain IRE1, hits give low values 0.102 | locus YHR094C, strain hxt1, hits give low values 0.302 | locus YHR129C, strain ARP1, hits give low values 0.129 | locus YHR142W, strain chs7, hits give low values 0.658 | locus YHR200W, strain rpn10, hits give low values 0.0755 | locus YIL066C, strain RNR3, hits give low values 0.51 | locus YIL125W, strain kgd1, hits give low values 0.0583 | locus YIR030C, strain dcg1, hits give low values 0.182 | locus YJL092W, strain hpr5, hits give low values 0.402 | locus YJL095W, strain BCK1, hits give low values 0.567 and 0.099 | locus YJL115W, strain asf1, hits give low values 0.887 | locus YJL129C, strain trk1, hits give low values 1.2 [resistant] | locus YJL134W, strain LCB3, hits give low values 0.372 | locus YJL164C, strain tpk1, hits give low values 0.775 | locus YJL166W, strain qcr8, hits give low values 0.789 | locus YJL168C, strain set2, hits give low values 0.199 | locus YJL187C, strain SWE1 (second series), hits give low values 0.168 | locus YJL187C, strain SWE1, hits give low values 0.846 | locus YJR043C, strain POL32, hits give low values 0.0611 | locus YJR066W, strain TOR1, hits give low values 0.0213 | locus YJR075W, strain HOC1, hits give low values 0.0672
inactive: locus YBL061C, strain skt5, hits give low values 0.931 | locus YBR023C, strain chs3, hits give low values 0.918 | locus YBR279W, strain paf1, hits give low values 0.982 | locus YCL016C, strain dcc1, hits give low values 0.971 | locus YDL005C, strain med2, hits give low values 0.953 | locus YDL040C, strain nat1, hits give low values 0.995 | locus YDR137W, strain rgp1, hits give low values 0.914 | locus YDR159W, strain sac3, hits give low values 1.04 | locus YDR392W, strain spt3, hits give low values 1.11 | locus YER016W, strain bim1, hits give low values 0.961 | locus YER111C, strain swi4, hits give low values 0.959 | locus YGL167C, strain pmr1, hits give low values 0.996 | locus YIL073C, strain SPO22, hits give low values 0.987 | locus YJL095W, strain BCK1 (second series), hits give low values 0.994 | locus YJL154C, strain vps35, hits give low values 0.985
